Test results reported in PubChem BioAssay (Tox21).
Records with an inconclusive call do not appear. Active and inactive are the calls of the source. Calls follow the shape of the dose curve; as a rule, active = well fitted cell-killing curve with a large enough effect in the repeat runs; inconclusive = weak or mixed curves; inactive = flat fitted curve, though single readings scatter.

Assay: qHTS RealTime-Glo MT Cell Viability Assay in HepG2 cells - 16 hour (AID 1224885); also: nearly all actives have a fitted effect of over 50% in size
Conditions: RealTime-Glo luminescence; series mostly up to 76.8 µM
Description: U.S. Tox21 Program National Center for Advancing Translational Sciences [NCATS] NIH Chemical Genomics Center [NCGC] U.S. Environmental Protection Agency [EPA] National Institutes of Environmental Health Sciences [NIEHS] National Toxicology Program [NTP] U.S. Food and Drug Administration [FDA] Tox21 Assay Overview: Measure of cell viability is critical in the cell-base assay. Analysis of cell viability is necessary for the characterization of cell responses to cytotoxic drugs and environmental stress. A RealTime-Glo MT Cell Viability Assay to monitor cell viability in real time of continues cell culture during 40 hours of compound treatment was used to screen Tox21 10K library compounds in HepG2 cells. The RealTime-Glo MT Cell Viability Assay is a nonlytic, homogeneous, bioluminescent method to measure cell viability in real time using a simple, plate-based method. The assay involves adding NanoLuc luciferase and a cell-permeant prosubstrate to cells in culture. Viable cells reduce the proprietary prosubstrate to generate a substrate for NanoLuc luciferase. This substrate diffuses from cells into the surrounding culture medium, where it is rapidly used by the NanoLuc Enzyme to produce a luminescent signal. The signal correlates with the number of viable cells, making the assay well suited for cytotoxicity studies.
Tox21 Assay Protocol Summary: The mixture of HepG2 cell suspension and reagents were dispensed at 600cells/6 ul/well in 1536-well tissue culture treated black solid bottom plates using a Multidrop dispenser. After the assay plates were incubated at a 37 C/5% CO2 incubator for 5 hours, 23 nL of compounds dissolved in DMSO, positive and negative controls was transferred to the assay plate by a pintool work station. The plates were incubated at 37 C for 40 hours. The luminescence intensity were measured at 0h, 8h, 16h, 24h, 32h and 40h time points using ViewLux plate reader during compound treatment.
% is scaled to controls: 0 for no effect and ±100 for the full control effect.

Row | Compound | outcome | activity change, negative = cytotoxic
1 | CCc1nnc(NS(=O)(=O)c2ccc(N)cc2)s1 | inactive | –
2 | COc1cc(C)ccc1C(C)C | inactive | –
3 | FC(F)(F)C(F)(F)C(F)(F)C(F)(F)C(F)(F)C(F)(F)C(F)(F)C(F)(F)Br | inactive | –
4 | Cc1cc2nc(N)sc2cc1C | inactive | –
5 | CC(=O)Oc1cc(C(C)C)c(OCCN(C)C)cc1C | inactive | –
6 | CC(C)OC(C)C | inactive | –
7 | Clc1cccc(-c2cc(Cl)cc(Cl)c2)c1 | inactive | –
8 | CCCCNC(=S)NCCCC | inactive | –
9 | C=CCCC=C | inactive | –
10 | c1ccc(CN(CC2=NCCN2)c2ccccc2)cc1 | inactive | –
11 | CCCCCCCCCC#N | inactive | –
12 | CN(C)CC[C@@H](c1ccc(Cl)cc1)c1ccccn1 | inactive | –
13 | Cc1nnc(SCC2=C(C(=O)O)N3C(=O)[C@@H](NC(=O)Cn4cnnn4)[C@H]3SC2)s1 | inactive | –
14 | CC(C)(C)c1ccc(OC(=O)c2ccccc2O)cc1 | inactive | –
15 | COC(=O)c1ccc(OC)cc1 | inactive | –
16 | CCCCCOc1ccc(C2SC(=O)NC2=O)cc1OCC (stereo not given) | inactive | –
17 | COc1cc(Cl)ccc1Cl | inactive | –
18 | Nc1cccc(S(=O)(=O)O)c1 | inactive | –
19 | O=C(O)CN(CCN(CC(=O)O)CC(=O)O)CCN(CC(=O)O)CC(=O)O | – | -0.409% [at 15.8 µM] (inactive)
20 | CCN[C@H]1CN(CCCOC)S(=O)(=O)c2sc(S(N)(=O)=O)cc21 | inactive | –

Row | Compound | outcome | activity change, negative = cytotoxic
21 | OCCN(CCO)CCN(CCO)CCO | inactive | –
22 | CCCCC1CCC(=O)O1 (stereo not given) | inactive | –
23 | C=CC1CO1 (stereo not given) | inactive | –
24 | CCC(=O)c1ccc2c(c1)N(CCCN(C)C)c1ccccc1S2 | inactive | –
25 | CCN1CC(CCN2CCOCC2)C(c2ccccc2)(c2ccccc2)C1=O (stereo not given) | inactive | –
26 | CCCNC(C)(C)COC(=O)c1ccccc1 | inactive | –
27 | CCOC(=O)c1ccccc1O | inactive | –
28 | Cc1nc(-c2ccccn2)ncc1C(=O)Nn1cc(C)c2cc(F)ccc21 | inactive | –
29 | CN(C)Cc1ccccc1 | inactive | –
30 | CN1CCN(N)CC1 | inactive | –
31 | CCOc1ccccc1N | inactive | –
32 | CC1CN(c2ccccc2)NC1=O (stereo not given) | inactive | –
33 | CCCOc1ccc2c(c1)CC[C@@H]1[C@@H]2CC[C@]2(C)C(OC)CC[C@@H]12 (stereo not given in full) | inactive | –
34 | C[C@]12CCC(=O)C=C1CC[C@@H]1[C@@H]2CC[C@@]2(C)[C@H]1CC[C@]2(O)C(=O)CO | inactive | –
35 | C=CCc1cc(OC)c(O)c(C(=O)NCCO)c1 | inactive | –
36 | OCc1c2ccccc2cc2ccccc12 | inactive | –
37 | COc1ccccc1N1CCN(CCCNc2cc(=O)n(C)c(=O)n2C)CC1 | inactive | –
38 | Cc1cc2c(s1)Nc1ccccc1N=C2N1CCN(C)CC1 | inactive | –
39 | CCCCc1ccc2nc(NC(=O)OC)[nH]c2c1 | inactive | –
40 | Cc1ccc([N+](=O)[O-])c(N)c1 | inactive | –
